# KCNQ2 inh: inhibitors of rat KCNQ2 potassium channel. O88943. CHO-K1 KCNQ2, FluxOR thallium flux, 20 min; active compounds read low. B-score at 10 µM. 310,000 tested, 1.1% active;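 active = fluorescence ratio B-score at most minus 3 library SDs, with starting brightness B-score within 2 library SDs, cut at about -5.5 in these data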
# KCNQ2 pot: potentiators of rat KCNQ2 potassium channel | O88943 | CHO-K1 KCNQ2, FluxOR thallium flux fluorescence; active compounds read high | B-score at 10 µM | 310,000 tested, 0.54% active;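 active = fluorescence ratio B-score at least 3 SD of library B-scores, with initial fluorescence B-score within 3 of them, cut at about 5.3 in these data; same plate scores as AID 2156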;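 note: B-score of peak minus minimum over baseline fluorescence ratio after K+ and Tl+ stimulus; positive B-score means potentiation of KCNQ2 with more thallium influx and brighter signal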
# Kir21 conf inh: confirmation of mouse Kir2.1 potassium channel inhibitors. shares compounds with KCNQ2 pot. Kir2.1-expressing cells, FluxOR thallium flux fluorescence; active compounds read low. Tl flux remaining, % of negative control (active compounds read low), % at 10 µM. 2,300 tested, 41% active. AID 2032;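 active = Primary-screen hit whose thallium flux fell at least 3 control SD below untreated wells in both duplicates, with normal baseline fluorescence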;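 note: 0% = blank wells without stimulus and 100% = stimulated no-compound controls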
# HEK293 ctr: alters thallium flux in parental HEK293 cells, Kir2.1 counter-screen | 2,300 tested, 19% active | FluxOR thallium flux fluorescence; 0% = unstimulated blank wells | shares compounds with KCNQ2 pot | FluxOR signal as % of negative control (100 = no effect), % at 10 µM | AID 2105;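 active = dye signal at least 3 control SD above or below untreated wells in both duplicates, raw fluorescence within 3, either direction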;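 note: percent is based on the flux ratio of peak minus minimum fluorescence over baseline F0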
# CHO-K1 Tl ctr: counter-screen for KCNQ2 potentiators: effect in parental CHO-K1 cells; shares compounds with KCNQ2 pot; FluxOR thallium flux fluorescence; zero = vehicle mean+3SD, 100% = vehicle-minus-blank window; activity increase over 3SD of controls, % at 10 µM; 1,200 tested, 43% active;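 active = signal rise of at least 3 SD above the untreated control mean, in both duplicate wells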;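 note: counter screen of KCNQ2 potentiator hits so any rise reflects channel-independent effects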
# KCNQ1 sel pot: human KCNQ1 counter-target activity of KCNQ2 potentiators. AID 2283. activation over 3SD threshold, % at 10 µM. CHO KCNQ1 stable, FluxOR thallium flux fluorescence; beyond 3SD, as % of vehicle-control signal. shares compounds with KCNQ2 pot. 1,200 tested, 28% active;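 active = fluorescence ratio rise of at least 3 SD of vehicle wells above their mean, in both replicate wells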;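 note: 0% = vehicle mean plus 3 SD and 100% = vehicle minus unstimulated blank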
# KCNQ2 pot confirm: rat KCNQ2 channel potentiator confirmation. shares compounds with KCNQ2 pot. 1,200 tested, 68% active. potentiation, less the hit threshold, % at 10 µM. CHO-KCNQ2 cells, FluxOR thallium flux fluorescence. AID 2287;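 active = fluorescence ratio rising 3 SD or more over the vehicle control mean in both replicates, plus primary screen hit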;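 note: peak minus minimum thallium fluorescence divided by baseline after K/Tl stimulus; 0% = vehicle mean plus 3 SD and 100% = vehicle minus unstimulated blank difference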
# Kir21 spec: selectivity of KCNQ2 potentiators: effect on mouse Kir2.1 | shares compounds with KCNQ2 pot | HEK293 Kir2.1, FluxOR thallium flux fluorescence | activity over 3SD threshold, % at 10 µM | 1,200 tested, 2% active | AID 2345;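 active = fluorescence ratio rise of at least 3 SD above the vehicle-control mean, seen in both replicates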;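 note: 0% = vehicle mean plus 3 SD and 100% = vehicle minus no-stimulus blank window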
# KCNQ2 W236L MoA: KCNQ2 potentiators acting on retigabine-insensitive rat KCNQ2 W236L mutant; 940 tested, 10% active; CHO KCNQ2-W236L, automated patch clamp current; current increase over 3SD of negative controls (%), active compounds read high, % at 25 µM; shares compounds with KCNQ2 pot;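 active = current increase at least 3 SD of the untreated controls above them in both duplicate recordings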
# An asterisk follows results filed as active; i = inactive; nt = no result shown. Hits are enriched below; roughly 1.6% of the tested compounds scored in any of these assays.
SMILES,KCNQ2 inh,KCNQ2 pot,Kir21 conf inh,HEK293 ctr,others
Cc1cccc(NC(=O)COC(=O)c2cccs2)c1C,i,0.78,nt,nt,
COc1cccc(/C=N/NC(=O)CSc2ccccc2C)c1OC,i,nt,nt,nt,
COc1cc(CNC2CCCC2)cc(Cl)c1OCc1ccccc1Cl,i,nt,31.0%*,i,
O=C(Nc1ccc(Cl)cc1Cl)c1n[nH]c(Cn2cncn2)n1,i,7.11*,i,i,CHO-K1 Tl ctr=-10.8;KCNQ1 sel pot=50.4*;KCNQ2 pot confirm=-8.8;Kir21 spec=-22.9;KCNQ2 W236L MoA=i
O=C(CCCCCN1C(=O)[C@@H]2Cc3ccccc3CN2C1=O)Nc1ccccc1F,i,nt,nt,nt,
COc1ccccc1C(=O)NCC(=O)OCC(=O)N(CC(C)C)c1c(N)n(Cc2ccccc2)c(=O)[nH]c1=O,i,nt,nt,nt,
O=c1c2cc(Cl)ccc2nc(-c2ccccc2)n1O,i,6.54*,i,325.5%*,CHO-K1 Tl ctr=5.6*;KCNQ1 sel pot=9.7*;KCNQ2 pot confirm=37.5*;Kir21 spec=-20.1;KCNQ2 W236L MoA=i
Cc1ccc(NC(=O)COc2coc(CN3CCN(c4ccccc4)CC3)cc2=O)cc1,i,nt,nt,nt,
CSc1ccccc1NC(=O)CN(c1cc(C)cc(C)c1)S(C)(=O)=O,i,nt,nt,nt,
O=C(CCNS(=O)(=O)c1ccccc1F)N1CCN(C(c2ccccc2)c2ccccc2)CC1,i,16.5*,i,i,CHO-K1 Tl ctr=-11.7;KCNQ1 sel pot=-12.1;KCNQ2 pot confirm=44.4*;Kir21 spec=-31.8;KCNQ2 W236L MoA=i
O=C(CCCCCCCCC(=O)N/N=C/c1ccco1)N/N=C/c1ccco1,i,0.39,nt,nt,
O=C(NN=C1CCN(Cc2ccccc2)CC1)C(O)c1ccccc1 (configuration not stated),i,nt,nt,nt,
CCC(C)c1ccc(NC(=O)NCCN2CCCCC2)cc1 (configuration not stated),i,2.81,nt,nt,
O=C(COC(=O)CCc1ccc(S(=O)(=O)N2CCOCC2)cc1)NCc1ccc(Cl)cc1,i,nt,nt,nt,
Cc1c(C)n(Cc2ccccc2)c2ccc(C(=O)OCCCN(C)C)cc12,i,nt,24.5%*,i,
O=C(CCc1nc2ccccc2c(=O)[nH]1)N1CCN(S(=O)(=O)c2cccc(F)c2)CC1,i,0.68,nt,nt,
COc1cccc(OCc2cc(C(=O)NCCN3CCCCC3CO)no2)c1 (configuration not stated),i,0.27,nt,nt,
O=C(Nc1ccnn1C1CCN(C(=O)c2cccc(Cl)c2)CC1)C1CCOC1 (configuration not stated),i,1.32,nt,nt,
Clc1cccc(N/N=C/c2ccc(N3CCOCC3)s2)c1,i,0.69,nt,nt,
C/C(=N\NC(=S)NCCc1ccccc1)c1ccc(Cl)cc1Cl,i,6.24*,i,i,CHO-K1 Tl ctr=11.5*;KCNQ1 sel pot=-25.0;KCNQ2 pot confirm=-10.4;Kir21 spec=-23.8
CSc1cccc(NC(=S)N(Cc2ccc(C)cc2)Cc2ccccn2)c1,i,nt,nt,nt,
O=S(=O)(NCc1ccc2c(c1)OCO2)c1cccc2cccnc12,i,13.3*,nt,nt,CHO-K1 Tl ctr=5.4*;KCNQ1 sel pot=-14.8;KCNQ2 pot confirm=-28.1;Kir21 spec=-57.8
CC(C)(C)c1ccc(OCCC(=O)Nc2ccc(N3CCOCC3)cc2N2CCOCC2)cc1,i,7.97*,nt,nt,CHO-K1 Tl ctr=-5.7;KCNQ1 sel pot=-37.1;KCNQ2 pot confirm=-16.0;Kir21 spec=-43.7
CCC1(C)Cc2c(sc3nnn(CC(=O)Nc4ccccc4)c(=O)c23)CO1 (configuration not stated),i,19*,i,i,CHO-K1 Tl ctr=-21.7;KCNQ1 sel pot=26.6*;KCNQ2 pot confirm=41.2*;Kir21 spec=-28.1;KCNQ2 W236L MoA=i
Cc1cnc(C(=O)NNC(=O)c2ccc(Br)cc2)cn1,i,0.03,nt,nt,
CSc1nc(N)n2nc(-c3ccc(Cl)cc3)cc2n1,i,0.46,nt,nt,
O=C(O)CC1Sc2nnc(COc3ccc(Cl)cc3)n2N=C1c1ccccc1 (configuration not stated),i,0.23,nt,nt,
COC(=O)c1ccc(NS(=O)(=O)c2ccc(-c3cc(C)no3)s2)cc1,i,nt,nt,nt,
Cc1nc2ccccc2n1S(=O)(=O)c1ccc(S(=O)(=O)N2CCCCCC2)cc1,i,nt,nt,nt,

# Screening results (PubChem BioAssay)
